Experimental data as given in PubChem BioAssay (NCATS).
Inconclusive results are not listed. Where a call stands in place of a potency, no number is given. Activity calls are given as the source filed them. Calls follow the shape of the dose curve; as a rule, active = well fitted inhibition curve with a large enough effect; inconclusive = small, poorly fitted or top-dose-only effect; inactive = flat fitted curve, though single readings scatter.

Test system: Zika virus NS2B-NS3 protease
Assay: Primary screen GU AMC qHTS for Zika virus inhibitors (AID 1347154); also: nearly all actives have a fitted effect of over 70% in size
Settings: Zika NS2B-NS3 unlinked protease, AMC fluorogenic substrate; series mostly up to 54.1 µM
How it was run: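 Fluorogenic AMC-substrate cleavage by noncovalent NS2B-NS3 protease complex (25 nM, pH 8.0 Tris buffer with Tween 20) followed for 15 minutes at room temperature (~20% conversion). Percent inhibition from ex340/em450 signal change, fitted by 4-parameter Hill equation.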
Potency is read from the fitted curve at half-maximal effect.

| Structure (SMILES) | Potency |
| --- | --- |
| Clc1ccc(C(OCCN2CCCCC2)c2ccccc2)cc1 (centres undefined) | inactive |
| CCCC(C)C1(CC)C(=O)N=C(S)NC1=O (centres undefined) | inactive |
| Sc1ccccc1Cl | inactive |
| O=C(N[C@H]1N=C(c2ccccc2F)c2cccc3c2N(CC3)C1=O)c1cc2ccccc2[nH]1 | inactive |
| CC(=O)OC1(c2ccccc2)CCN(CCc2ccccc2)CC1 | inactive |
| N#Cc1nn(-c2c(Cl)cc(C(F)(F)F)cc2Cl)c(N)c1S(=O)C(F)(F)F (centres undefined) | inactive |
| C[C@]12CC[C@H]3[C@@H](CCC4=CC(=O)CC[C@@]43C)[C@@H]1CC[C@@H]2C(=O)O | inactive |
| CCN(CC)C(C)C(=O)c1ccccc1 (centres undefined) | inactive |
| C1CN2CCC1CC2 | inactive |
| COc1ccc(CN2CCNCC2)c(OC)c1OC | inactive |
| Cc1nc2ccccc2c(=O)n1-c1ccccc1Cl | inactive |
| CN(C)CCc1c[nH]c2ccc(O)cc12 | inactive |
| C[N+]1(CCC(C(N)=O)(c2ccccc2)c2ccccc2)CCCCC1 | inactive |
| Nc1ccccc1C(=O)OCC(O)CO (centres undefined) | 16.1 µM (active) |
| CCOC(=O)c1cncn1C(C)c1ccccc1 (centres undefined) | inactive |
| CCCN(CCC)CCc1c[nH]c2ccccc12 | inactive |
| CN1C(=O)CN=C(c2ccccc2)c2cc([N+](=O)[O-])ccc21 | inactive |
| Nc1ccc(Cl)cc1C(=O)c1ccccc1F | inactive |
| C[C@]12CC[C@H]3[C@@H](CCC4=CC(=O)CC[C@@H]43)[C@@H]1CC[C@@H]2O | inactive |
